Data as given in PubChem BioAssay (Tox21).
A number with no mark means an inactive call. Calls of active or inactive are those of the source. The call rests on the fitted dose curve; in most records, active means well fitted cell-killing curve with a large enough effect in the repeat runs; inconclusive means weak or mixed curves, or effect the other way; inactive means flat fitted curve, though single readings scatter.

Assay: qHTS assay to identify small molecule HDAC inhibitors - cell viability counter screen (AID 1259365); further: nearly all actives have a fitted effect of over 50% in size
Conditions: HCT-116 viability, CellTiter-Glo ATP luminescence, 2 h; series mostly up to 92.4 µM; activity change, negative = cytotoxicity: at the top concentration
From the text: U.S. Tox21 Program National Center for Advancing Translational Sciences [NCATS] NIH Chemical Genomics Center [NCGC] U.S. Environmental Protection Agency [EPA] National Institutes of Environmental Health Sciences [NIEHS] National Toxicology Program [NTP] U.S. Food and Drug Administration [FDA] Tox21 Assay Overview: Histone deacetylases (HDACs) are a group of epigenetic enzymes that regulate gene expression by histone deacetylation. HDACs are capable of introducing epigenetic modifications and such aberrations contribute to the onset and progression of several human diseases, thus making HDACs a popular therapeutic target. For identifying endogenous class I/II HDAC inhibitors a homogenous, luminogenic HDAC I/II cell based assay was used to measure the relative activity of class I and II HDACs from cells. Wild type HCT-116 cells were used to screen Tox21 compound libraries for identifying class I/II HDAC inhibitors.
Tox21 Assay Protocol Summary: HCT-116 cells were dispensed at 1,500 per well in 5uL of culture medium into white solid bottom 1536-well plates (Greiner Bio-One, Monroe, NC) using a Multidrop Combi (Thermo Scientific, Waltham, MA) dispenser. The assay plates were incubated at 37 C and 5% CO2 for an overnight, and then 23nL of compounds dissolved in DMSO and positive control were transferred using a Pintool station (Wako, San Diego, CA). The assay plates were incubated at 37C and 5% CO2 for 2hr. After compound treatment, 4uL of CellTiter-Glo reagent (Promega Corporation, Madison, WI) was added to each well of the assay plates using Flying Reagent Dispenser (FRD, Aurora Discovery, San Diego, CA) and incubated the assay plates at room temperature for 30min. The luminescence signal was quantified using a ViewLux plate reader (Perkin Elmer, Shelton, CT).
On the % scale 0 is the no-effect control and ±100 the full control effect; potency means the concentration at half of the fitted maximal effect.

SMILES | activity change, negative = cytotoxicity | Potency
CC(CO)CO | 0.238% | 
OC[C@H]1O[C@@H](n2cnc3c(=S)nc[nH]c32)[C@H](O)[C@@H]1O | -17.7% [at 42.5 µM] | 
C[C@@H](CN(C)C)CN1c2ccccc2Sc2ccccc21 | -2.09% [at 42.5 µM] | 
CN1C[C@H](C(=O)N[C@]2(C)O[C@@]3(O)[C@@H]4CCCN4C(=O)[C@H](Cc4ccccc4)N3C2=O)C[C@@H]2c3cccc4[nH]cc(c34)C[C@H]21 | 7.85% [at 42.5 µM] | 
Cc1ccccc1N=C(N)Nc1ccccc1C | -5.7% | 
Oc1c(I)cc(I)c2cccnc12 | -0.0056% [at 42.5 µM] | 
CC(O)c1ccccc1 (stereo not given) | 5.91% | 
Cc1ccc(C(C)(C)O)cc1 | 2.51% | 
O=C(/C=C/c1ccc(O)c(O)c1)O[C@@H]1C[C@@](OC(=O)/C=C/c2ccc(O)c(O)c2)(C(=O)O)C[C@@H](O)[C@@H]1O | -0.389% [at 42.5 µM] | 
COc1cc(C(=O)NCCCCCC(=O)O)cc(OC)c1OC | 0.928% [at 42.5 µM] | 
Oc1cccc(O)c1O | -0.744% | 
CC(C)=CCC1C(=O)N(c2ccccc2)N(c2ccccc2)C1=O | 0.547% [at 42.5 µM] | 
CN1CCCC(CC2c3ccccc3Sc3ccccc32)C1 (stereo not given) | 0.406% [at 42.5 µM] | 
FC(F)(F)c1ccccc1Cl | 0.627% | 
C1C[C@@H]2[C@H]3CC[C@H](C3)[C@@H]2C1 | -0.964% | 
COc1ccccc1N1CCN(CC(O)COc2cccc3ccccc23)CC1 (stereo not given) | -7.07% [at 42.5 µM] | 
CC(C)C(O)(c1ccc(OC(F)(F)F)cc1)c1cncnc1 (stereo not given) | 0.178% | 
c1ccc2sc(SN(C3CCCCC3)C3CCCCC3)nc2c1 | -3.66% | 
CC(C)C[C@H](NC(=O)[C@H](CCc1ccccc1)NC(=O)CN1CCOCC1)C(=O)N[C@@H](Cc1ccccc1)C(=O)N[C@@H](CC(C)C)C(=O)[C@@]1(C)CO1 | 8.92% [at 42.5 µM] | 
CCCCCCC(C)(C)C(=O)O | -0.401% | 

SMILES | activity change, negative = cytotoxicity | Potency
CC1=C(Br)C(=O)C(Br)=C/C1=C(/c1ccccc1S(=O)(=O)O)c1cc(Br)c(O)c(Br)c1C |  | 18.6 µM (active)
Cc1ccc(OC(=O)c2ccccc2O)cc1 | -10.9% | 
O=C(/C=C/c1ccccc1)OCCc1ccccc1 | -3.21% | 
C(=C\c1ccccc1)/c1ccccc1 | 0.117% | 
CCC1(CO)COCOC1 | 0.56% | 
CC(=O)N/N=C/c1ccc([N+](=O)[O-])o1 | 7.59% [at 42.5 µM] | 
CCOc1ccccc1O[C@H](c1ccccc1)[C@H]1CNCCO1 | 1.4% [at 42.5 µM] | 
NNC(=O)CP(=O)(c1ccccc1)c1ccccc1 | 3.48% [at 42.5 µM] | 
Oc1cccc(Nc2ccccc2)c1 | 0.722% | 
Cc1cscn1 | 1.55% | 
CCCCCCCC/C=C\CCCCCCCCO | -0.0515% | 
CC(C)(C)CC(=O)OCC(=O)[C@@]1(O)CC[C@H]2[C@@H]3CCC4=CC(=O)C=C[C@]4(C)[C@H]3[C@@H](O)C[C@@]21C | 1.28% [at 42.5 µM] | 
CC(=O)OCC[N+](C)(C)C | 3.48% [at 42.5 µM] | 
CCCCCC[C@@H](O)C/C=C\CCCCCCCC(=O)OCC(O)CO (stereo not given in full) | 2.79% | 
COC(=O)c1nc(Cl)c(Cl)nc1N | 14.8% [at 42.5 µM] | 
CN1CCCC(n2nc(Cc3ccc(Cl)cc3)c3ccccc3c2=O)CC1 (stereo not given) | -0.141% [at 42.5 µM] | 
O=C(Nc1cccc2c(=O)cc(-c3nn[nH]n3)oc12)c1ccc(OCCCCc2ccccc2)cc1 | 4.75% [at 42.5 µM] | 
O=C(CCCN1CC=C(n2c(=O)[nH]c3ccccc32)CC1)c1ccc(F)cc1 | -5.76% [at 42.5 µM] | 
CC(CC1c2ccccc2CCc2ccccc21)CN(C)C (stereo not given) | -10.3% [at 42.5 µM] | 
C[C@@H](O)[C@H]1C(=O)N2C(C(=O)O)=C([C@H]3CCCO3)S[C@H]12 | 0.344% [at 42.5 µM] | 
